The list is not random: actives were taken first. Their share in the collection is about 12%.
Pf growth 48h – P. falciparum growth inhibition at 48 hours (one generation); P. falciparum luciferase growth in erythrocytes, 48 h; Potency, µM (top dose mostly 28.7 µM), hits mostly inhibitors; 310,000 tested, 5.9% active; AID 504832
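Cell-based growth assay: transgenic P. falciparum expressing firefly luciferase, cultured in red cells within RPMI 1640 containing 0.5% w/v Albumax, 24 mM bicarbonate and gentamycin. A drop in luciferase activity indicates inhibition.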
NS1 inh – inhibitors of influenza NS1 protein function; Potency, µM (top dose mostly 46.1 µM); 270,000 tested, 0.4% active; AID 2326; calls by dose curve; further: actives are rising curves; nearly all actives have a fitted effect of over 50% in size
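S. cerevisiae expressing influenza A NS1, grown in glucose, washed, then diluted 1:100 into pH 6.0 -URA galactose medium with 23 nl compound. Growth recovery read as OD600; NS1-free strain serves as control.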
AMA1-RON2 inh – inhibitors of Plasmodium falciparum AMA1-RON2 interaction; AlphaScreen AMA1-biotinylated RON2 peptide binding; 360,000 tested, 0.2% active; Potency, µM (titrated, usually from 58.2 µM), usual class: inhibitors; further: nearly all actives have a fitted effect of over 45% in size
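AMA1 (3D7) with his tag at 25 nM final met compounds first, then biotinylated RON2 peptide at 25 nM; detection used donor plus acceptor beads, 10 µg/mL apiece, read by AlphaScreen after 30 min at room temperature.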
Pf growth 96h – P. falciparum growth inhibition at 96 hours; P. falciparum luciferase reporter growth, 96 h; Potency, µM (highest dose often 28.7 µM), hits mostly inhibitors; 320,000 tested, 6.9% active; AID 504834
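P. falciparum expressing integrated firefly luciferase grown in erythrocytes (2% hematocrit, 0.05% parasitemia final) with compounds for 96 hours at 37 C, 5% CO2. Growth inhibition read as loss of luminescence after adding luciferase detection reagent.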
SARS PLP yeast – SARS-CoV PLP inhibition in yeast | S. cerevisiae expressing SARS-CoV PLpro, growth rescue | Potency, µM (top dose mostly 32.9 µM), actives largely listed as activators | 330,000 tested, 0.19% active | AID 485353; calls by dose curve; further: nearly all actives have a fitted effect of over 55% in size
HCV inh – HCV inhibition | Huh7.5.1 HCVcc-Cre infection, luciferase reporter, 44 h | 340,000 tested, 3.4% active | Potency, µM (highest dose often 41.8 µM), hits mostly inhibitors
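Cells (1,000/well) were plated 4 h before compound, then infected with HCVcc-Cre virus (~0.5 moi). After 44 h further culture, infection was read as luciferase luminescence following a 15 min substrate incubation at room temperature.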
Large screens that a line does not name were inactive. Unless noted, the call rests on the fitted dose curve; in most records, active means well fitted curve in the direction sought with a large enough effect; inconclusive means small, poorly fitted or top-dose-only effect, or another doubt; inactive means no such curve, though single readings can be large; an effect the other way counts as inactive or inconclusive.

CCOc1ccc(NC(=O)CSc2nnc(CNC(=O)c3cccs3)o2)cc1	Pf growth 96h inconclusive, SARS PLP yeast inconclusive
CCOc1ccc(-c2nc(C#N)c(N3CCN(CC)CC3)o2)cc1	HCV inh inconclusive
CC(=O)Nc1nc2n(n1)C(c1ccccc1)C=C(c1ccccc1)N2 (stereo unspecified)	Pf growth 96h 5.2µM
CCN(CC(=O)Nc1sc2c(c1C#N)CCC(C)C2)CC(=O)NC1CCS(=O)(=O)C1 (stereo unspecified)	Pf growth 96h 12µM (no result: NS1 inh)
Cc1ccc(-n2ncc3c2CCCC3NC(=O)CCCN2CCCC2=O)cc1C (stereo unspecified)	Pf growth 48h inconclusive, Pf growth 96h 4.7µM
CCOC(=O)C1CCN(C(=O)c2cc(C(C)(C)C)nn2Cc2ccccc2)CC1	Pf growth 48h 1.2µM, Pf growth 96h 1.2µM
COc1ccc(NS(=O)(=O)c2ccc(NC(=O)c3ccc(CN4CCOCC4)cc3)cc2)cc1	Pf growth 48h 15µM, HCV inh 1.4µM
Cc1nnc(NC(=O)CCn2c(=O)oc3ccccc32)s1	none
CCCCn1cnc2c1c(=O)n(C)c(=O)n2C	none
COc1ccc(-c2nnc(Nc3ccc(OC)c(C(=O)N4CCCCC4)c3)c3ccccc23)cc1	Pf growth 48h 5.2µM, Pf growth 96h inconclusive, HCV inh inconclusive
COc1ccc(N2CCN(C(=O)c3ccc(CNS(=O)(=O)c4cc(C)ccc4C)cc3)CC2)cc1	HCV inh inconclusive
CC1CCCN(C(=O)CCc2nnc(-c3ccc4c(c3)OCO4)o2)C1 (stereo unspecified)	Pf growth 96h inconclusive
COc1ccc(CN2C(=O)c3cccnc3C2=O)cc1S(=O)(=O)N1CCOc2ccc(C)cc21	Pf growth 96h inconclusive
O=C(Cc1ccc([N+](=O)[O-])cc1)Nc1ccc(Cl)cc1	Pf growth 48h 10µM
CCOc1ccc(C(=O)C2CCN(C(=O)c3ccc([N+](=O)[O-])cc3)CC2)cc1	Pf growth 96h inconclusive, HCV inh 10µM
O=c1cc(CSc2nnc(Nc3ccccc3)s2)nc2sccn12	Pf growth 48h inconclusive (no result: Pf growth 96h)
O=C(Cc1cccs1)N1CCN(C(=O)C2CCCO2)CC1 (stereo unspecified)	none (no result: Pf growth 96h)
CCC(CO)NCc1ccccc1OC(C)C (stereo unspecified)	none
CCc1ccc(-c2nnn(CCC(=O)OC)n2)cc1	Pf growth 96h 4.7µM
O=C(c1ccco1)N(Cc1ccccc1)c1cccc([N+](=O)[O-])c1	Pf growth 48h inconclusive, Pf growth 96h 6.6µM (no result: NS1 inh)
COc1cccc(N2CCc3c(C)nc4ccc(Cl)cc4c32)c1	Pf growth 48h 13.1µM, Pf growth 96h 11.7µM, HCV inh inconclusive
Cc1cccc(CS(=O)(=O)c2ncc(Cl)c(C(=O)NCc3ccccc3)n2)c1	HCV inh inconclusive
COc1ccc(N2CCN(C(CNC(=O)C(C)C)c3ccc4c(c3)OCO4)CC2)cc1 (stereo unspecified)	Pf growth 48h inconclusive
Cc1cccc(NC(=O)CSCC(=O)Nc2ccc(N3CCOCC3)cc2N2CCOCC2)c1	none (no result: Pf growth 48h, NS1 inh, Pf growth 96h, SARS PLP yeast)
CCOc1ccc2cc(C3CC(c4ccco4)=NN3S(=O)(=O)c3ccccc3)c(Cl)nc2c1 (stereo unspecified)	Pf growth 48h 14.7µM, NS1 inh inconclusive, Pf growth 96h 13.1µM
CCOc1ccc(CNC(=O)CCC(=O)N2Cc3ccccc3Oc3ncccc32)cc1	Pf growth 48h inconclusive, Pf growth 96h inconclusive
CC(=O)N1CCc2cc(S(=O)(=O)NCCC(=O)NCCc3ccc(Cl)cc3)ccc21	Pf growth 48h inconclusive, HCV inh inconclusive
Cn1cccc1C(=O)OCC(=O)N1CCN(c2ccccc2)CC1	none (no result: Pf growth 48h, NS1 inh, Pf growth 96h)
Cn1c(=O)c2c(nc(NCCO)n2CCc2ccccc2)n(C)c1=O	Pf growth 96h 10.4µM, HCV inh inconclusive
O=C(Nc1ccccc1)C1=C[C@@H](c2csc3ccccc23)C[C@@H](OCc2ccc(CO)cc2)O1	Pf growth 48h inconclusive, Pf growth 96h 9.3µM, HCV inh 0.32µM
Nc1nc(Nc2ccccc2)nc(NCc2ccccc2)c1[N+](=O)[O-]	Pf growth 48h inconclusive, Pf growth 96h inconclusive, HCV inh inconclusive
O=C(NC(=S)N1CCCc2ccccc21)c1ccc([N+](=O)[O-])cc1	Pf growth 48h inconclusive, Pf growth 96h 7.38µM, HCV inh inconclusive
Cc1ccc(N/N=C(\Cc2nc3ccccc3[nH]2)c2ccccc2)cc1	Pf growth 48h 9.28µM, Pf growth 96h inconclusive, HCV inh inconclusive
COc1cc(OC)c2c(-c3ccccc3)cc(=O)oc2c1C(CCN1CCOCC1)c1ccc(N(C)C)cc1 (stereo unspecified)	AMA1-RON2 inh 28µM, HCV inh inconclusive (no result: Pf growth 48h, NS1 inh, Pf growth 96h)
CSc1nc(N(CCO)CCO)c2sc3nc(-c4ccco4)c4c(c3c2n1)CCC4	Pf growth 48h inconclusive, NS1 inh inconclusive, AMA1-RON2 inh 11.2µM, HCV inh 6.31µM
O[C@@H](c1cc(C(F)(F)F)nc2c(C(F)(F)F)cccc12)[C@H]1CCCCN1	Pf growth 48h 0.033µM, Pf growth 96h 0.015µM, HCV inh 8.9µM (no result: NS1 inh)
Cc1cc(N2CCN(C3CCCC3)CC2)n2c(nc3ccccc32)c1C#N	Pf growth 48h 0.29µM, Pf growth 96h 0.23µM
COc1ccc(-c2csc(NC(=O)C3CSC4(C)CCC(=O)N34)n2)cc1 (stereo unspecified)	none (no result: NS1 inh)
COc1ccc(-c2nnc(NC(=O)c3ccc(S(=O)(=O)N4CCCc5ccccc54)cc3)o2)cc1	Pf growth 48h 12µM, Pf growth 96h inconclusive, HCV inh 10µM
Cc1cc(-c2ccccc2)nc(N/N=C/c2ccc(N(C)C)cc2)n1	HCV inh 13µM (no result: Pf growth 48h, NS1 inh, Pf growth 96h, SARS PLP yeast)
CCN(CC(=O)Nc1c(F)cccc1F)C(=O)C1Cc2ccccc2CN1S(=O)(=O)CC (stereo unspecified)	none (no result: NS1 inh)
COC(=O)[C@@]12CCCCN1[C@H](c1ccc(-c3cccc(Cl)c3)cc1)[C@@H]1C(=O)N(C)C(=O)[C@@H]12	none (no result: Pf growth 48h, NS1 inh, Pf growth 96h)
OC1CCCN(c2c3c(nc4cc(-c5cccc(F)c5)nn24)CCCC3)C1 (stereo unspecified)	Pf growth 48h inconclusive, Pf growth 96h inconclusive, HCV inh 6.3µM
O=C(CN(C1CCCCC1)S(=O)(=O)c1ccccc1)NCc1cccnc1	Pf growth 96h 9.3µM
COc1ccc(C(=O)NC(Oc2ccccc2)C(Cl)(Cl)Cl)cc1 (stereo unspecified)	Pf growth 96h inconclusive
Cn1c(CNC(=O)c2ccco2)nnc1SCCOc1ccccc1	none
CN(Cc1ccccc1)N=Nc1nc[nH]c1C(N)=O	none (no result: Pf growth 48h, NS1 inh, Pf growth 96h, SARS PLP yeast, HCV inh)

Compound activity (PubChem)
